# Screens from PubChem BioAssay.
# Rows were chosen to be rich in hits. Some 18% of all compounds tested hit in one or more screens of this group.
# CtBP-E1A blk = inhibitors of CtBP/E1A interaction; activity change, % (no concentration beside the values); hit rate 0.49% among 340,000; AlphaScreen GST-E1A/His-CtBP binding, 1536-well; active compounds read low; in the data active means activity change below about -65%; inconclusive means mostly about -30% to -63%
#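 AlphaScreen with 125 nM GST-E1A and 125 nM His-CtBP (5X stocks) in Tris pH 8.0, 300 mM NaCl, BSA, Tween 20, TCEP. Compounds preincubated 2 h at 37 deg C, then glutathione donor/nickel acceptor beads added for 1 h at 37 deg C in dark.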
# TDP1 inh = blocks human tyrosyl-DNA phosphodiesterase 1. Q9NUW8. recombinant TDP1, AlphaScreen DNA substrate cleavage. Potency, µM (doses to about 130 µM), for inactives: at the top dose activity change, negative = inhibition, actives largely listed as inhibitors. hit rate 0.28% among 350,000; further: potency means the concentration at half of the fitted maximal effect; nearly all actives have a fitted effect of over 40% in size
#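 E. coli-derived human Tdp1, 1 nM final. Cpd preinc 15 min RT; substrate 15 nM final, 5 min RT; AS bead mix 10 ug/ml final, 10 min RT. Signal loss = tyrosine-FITC cleavage. No-enzyme wells = max signal.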
# Six1-Eya2 blk = inhibitors of human Six1/Eya2 interaction | Q15475+O00167 | AlphaScreen GST-Six1/His-Eya2 binding, biochemical; active compounds read low | activity change, % (no concentration beside the values) | AID 651725 | hit rate 0.56% among 360,000; in the data active means activity change below about -65%; inconclusive means mostly about -30% to -63%
# Target sequence (O00167 whole entry, looked up): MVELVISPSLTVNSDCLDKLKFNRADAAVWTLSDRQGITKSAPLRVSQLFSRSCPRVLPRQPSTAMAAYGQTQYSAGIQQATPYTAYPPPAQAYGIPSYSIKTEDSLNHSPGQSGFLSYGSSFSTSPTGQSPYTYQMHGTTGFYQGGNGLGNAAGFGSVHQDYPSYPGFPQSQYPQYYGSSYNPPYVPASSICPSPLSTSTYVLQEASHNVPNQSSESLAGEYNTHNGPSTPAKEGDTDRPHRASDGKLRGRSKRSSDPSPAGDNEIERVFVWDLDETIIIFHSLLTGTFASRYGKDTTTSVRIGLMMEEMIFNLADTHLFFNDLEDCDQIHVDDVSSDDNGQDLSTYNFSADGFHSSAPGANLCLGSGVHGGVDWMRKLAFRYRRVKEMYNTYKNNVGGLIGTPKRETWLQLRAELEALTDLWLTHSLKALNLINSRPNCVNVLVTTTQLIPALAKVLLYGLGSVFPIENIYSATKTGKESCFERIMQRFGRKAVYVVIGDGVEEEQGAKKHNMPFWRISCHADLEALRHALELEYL
# Target sequence (Q15475 whole entry, looked up): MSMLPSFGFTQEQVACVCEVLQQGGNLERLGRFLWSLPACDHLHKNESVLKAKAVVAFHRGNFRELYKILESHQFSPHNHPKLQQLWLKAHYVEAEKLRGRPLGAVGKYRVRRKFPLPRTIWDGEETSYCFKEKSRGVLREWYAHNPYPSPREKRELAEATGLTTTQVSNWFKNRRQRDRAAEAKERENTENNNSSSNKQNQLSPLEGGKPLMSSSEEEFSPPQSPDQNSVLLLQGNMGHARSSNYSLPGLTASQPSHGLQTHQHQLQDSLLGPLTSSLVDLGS
#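 Homogeneous AlphaScreen proximity assay pairing GST-Six1 with His-tagged Eya2 (added as 5X mix: 250 nM and 500 nM) in 50 mM Tris pH 8.0, 300 mM NaCl, 1 mM TCEP. Glutathione donor and nickel acceptor beads; 1 h, 37 °C, dark.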
# DT40 TDP1 no CPT = qHTS for Inhibitors of human tyrosyl-DNA phosphodiesterase 1 (TDP1): qHTS in cells in absence of CPT; DT40 Tdp1-/- hTDP1 cells, no CPT, ATP luminescence, 48 h; Potency, µM (highest dose often 46.2 µM), inactives show at the top dose activity change, negative = growth inhibition, hits mostly inhibitors; hit rate 15% among 420,000; further: potency means the concentration at half of the fitted maximal effect; nearly all actives have a fitted effect of over 55% in size
#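 Readout: luminescence from CellTiter-Glo after 30 min in the dark at RT. Cells: DT40 Tdp1-/- with stable hTDP1, 400/well. Exposure: compounds alone, ≥48 hr, 37 °C.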
# TDP1 cell CPT = DT40-hTDP1 cell growth loss with CPT | Potency, µM (doses to about 46.2 µM), without a hit: at the highest dose activity change, negative = growth inhibition, usual class: inhibitors | AID 686979 | chicken DT40 Tdp1-/-;hTDP1 cells + 20 nM CPT, ATP luminescence, 48 h | hit rate 12% among 420,000; further: potency means the concentration at half of the fitted maximal effect; nearly all actives have a fitted effect of over 55% in size
#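 Cell growth measured by CellTiter-Glo luminescence after a minimum 48 h, 37 C compound exposure with 20 nM CPT in Tdp1-knockout DT40 cells stably expressing hTDP1, seeded 400/well; qHTS titration format.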
# IL1B secr inh = blocks inflammasome-driven IL-1 beta release | hit rate 4.7% among 360,000 | THP-1 LPS/ATP IL-1B secretion, AlphaLISA, 16 h; active compounds read low | activity change, % at 57.5 µM; in the data active means activity change below about -50%; inconclusive means mostly about -30% to -49%
#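 THP-1 cells pretreated 1 hr with compounds (up to 57.5 uM final), then stimulated with LPS (250 ng/mL final) plus ATP (1.25 mM final); secreted IL-1B measured by AlphaLISA after 16 hr, decreased signal indicating inhibition.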
# Active calls of the source: *; ? = inconclusive; nt = not tested or not shown. Unless noted, the call rests on the fitted dose curve; in most records, active means well fitted curve in the direction sought with a large enough effect; inconclusive means small, poorly fitted or top-dose-only effect, or another doubt; inactive means no such curve, though single readings can be large; an effect the other way counts as inactive or inconclusive. On the % scale 0 is the no-effect control and ±100 the full control effect.
SMILES,CtBP-E1A blk,TDP1 inh,Six1-Eya2 blk,DT40 TDP1 no CPT,TDP1 cell CPT,IL1B secr inh
CSCCC(NS(=O)(=O)c1ccc(C)cc1)C(=O)NNC(=O)c1csc(N2CCOCC2)n1 (configuration not stated),5.2,3.1%,-7.2,18.4%,12.9%,49.3
Cc1c([C@@H]2C[C@H]3CN(Cc4cccc(Cl)c4)C(=O)[C@]34CCCN24)cnn1C,6.6,5.6%,-0.9,?,?,-25.7
C[C@H]1CCCCO[C@H](CN(C)C(=O)C2CCCCC2)[C@@H](C)CN([C@@H](C)CO)C(=O)c2cc(NC(=O)NC3CCCCC3)ccc2O1,-2.5,nt,5.1,20.6µM*,20.6µM*,-25.2
Cc1ccc(-n2ncc(C(=O)NCC3CCN(C4CCCC4)C3)c2C2CCN(C(=O)OC(C)(C)C)CC2)cc1C (configuration not stated),-0.9,1.6%,-0.4,-22.5%,?,?
CN(C)CCN(C(=O)c1ccc2ccccc2c1)c1nc2cc3c(cc2s1)OCCO3,-0.5,13.4%,-25.1,?,?,0.0
CCOC(=O)c1cc(-c2ccccc2)n(CCC(=O)Nc2cc(C)cc(C)c2)c1C,nt,2.8%,nt,14.6µM*,14.6µM*,nt
Cc1onc(-c2ccccc2)c1C(=O)N/N=C/c1ccccc1OC(C)C,8.5,4.7%,0.8,-21.8%,-22.2%,?
COc1ccc2[nH]c(=O)c(CNc3ccccc3OC)cc2c1,-6.8,nt,-5.8,13µM*,6.51µM*,-11.6
CCOc1c(Br)cc(CNc2ccc(N3CCN(C(C)=O)CC3)cc2)cc1OC,-27.5,6.8%,-27.4,?,16.4µM*,?
CCOc1cc(C(=O)Nc2ccc(N3CCN(C(C)=O)CC3)cc2)cc(OCC)c1OCC,7.1,nt,0.0,-2.0%,-6.6%,14.5
CN(C)c1ccc(C=NNc2ccccn2)c(Cl)c1,-13.0,nt,2.9,?,?,9.4
Oc1cccc(NC(=S)Nc2ccccc2)c1,nt,nt,4.0,-0.4%,-14.4%,7.2
Cc1ccc(NC(=O)CN2C(=O)COc3ccc(S(=O)(=O)N4CCCC4)cc32)cc1C,-8.7,3.0%,-3.2,?,-1.0%,-51.8*
O=C1CSC(=S)N1/N=C/c1cccnc1,-12.9,nt,-14.4,?,14.6µM*,-4.1
CCNC(=S)NNC(=O)c1ccc(=O)n(Cc2ccccc2)c1,nt,0.0%,4.2,-2.1%,2.6%,16.2
Cc1ccc(S(=O)(=O)Cn2nnnc2C(C)N2CCN(C(=O)c3ccco3)CC2)cc1 (configuration not stated),5.0,9.0%,6.7,-2.0%,2.8%,5.4
Brc1ccc(-c2nc(N/N=C/c3cccnc3)c3ccccc3n2)cc1,-2.7,5.6%,-4.9,13µM*,11.6µM*,22.7
CCC(C)NC(=O)c1ccc(-n2c(-c3ccccc3)cc3c2CCCC3)cc1 (configuration not stated),nt,3.9%,nt,?,16.4µM*,nt
CCN(Cc1cc(=O)n2cc(Cl)c(C)c(Cl)c2n1)Cc1nc2ccccc2c(=O)[nH]1,-2.1,8.0%,-8.6,18.4µM*,-6.6%,33.3
COc1ccc2ccccc2c1-c1c(OC)ccc2ccccc12,nt,5.0%,nt,nt,nt,nt
Cc1ccc(S(=O)(=O)N(C)C[C@H]2Oc3cc(C#CC4CCCC4)ccc3S(=O)(=O)N([C@H](C)CO)C[C@H]2C)cc1,1.3,nt,-11.6,18.4µM*,18.4µM*,-2.3
CCOCCn1ccc2c(OCC(=O)Nc3ccc(OC)c(OC)c3)cccc2c1=O,-0.2,-4.2%,-4.6,10.3µM*,14.6µM*,15.2
COC(=O)Nc1nc2ccc(S(=O)c3ccccc3)cc2[nH]1 (configuration not stated),nt,7.7%,nt,8.41µM*,?,nt
COC(=O)c1ccc(Cl)cc1NC(=O)Nc1nnc(N(C)C2CCCCC2)s1,nt,8.6%,nt,-21.0%,-4.8%,nt
Cc1c(NC(=S)N/N=C/c2ccc(O)cc2)c(=O)n(-c2ccccc2)n1C,1.7,6.4%,1.8,?,0.6%,8.8
SMILES,CtBP-E1A blk,TDP1 inh,Six1-Eya2 blk,DT40 TDP1 no CPT,TDP1 cell CPT,IL1B secr inh
O=C(NC12CC3CC(CC(C3)C1)C2)c1ccc(-c2cccc(Cl)c2)o1,9.1,3.0%,-11.8,?,?,5.4
O=C(C[C@@H]1C/C=C/CC[C@H](Cc2ccc(F)cc2)C(=O)OCCNC1=O)N[C@H](CO)Cc1ccccc1,-0.2,0.3%,0.0,11.6µM*,20.6µM*,-5.9
O=C(COC(=O)c1ccc(-c2ccc([N+](=O)[O-])cc2)o1)NC(=O)NC12CC3CC(CC(C3)C1)C2,?,4.5%,-26.9,13µM*,16.4µM*,-24.2
CC(C(=O)NCc1ccc(Cl)cc1)n1ccc2cc(S(=O)(=O)N3CCCC3)ccc21 (configuration not stated),nt,2.8%,nt,?,?,nt
Cc1cccc(C)c1NC(=O)/C(C#N)=C/c1cccs1,-1.4,0.0%,0.2,?,11.6µM*,-10.4
O=C(CSc1nc2ccccc2s1)NNC(=S)Nc1ccc(Cl)cc1,-9.1,5.7%,-17.6,?,-4.9%,25.0
CCOC(=O)c1cc(-c2ccccc2)n(CCC(=O)N2CCN(c3ccc(OC)cc3)CC2)c1C,?,8.2%,?,23.1µM*,14.6µM*,-59.7*
COc1ccccc1CNC(=O)c1cnc2c(-c3ccccc3)c(C)nn2c1C,nt,5.8%,nt,?,?,nt
CCN(CC)S(=O)(=O)c1cccc(C(=O)NC2CCCCC2)c1,-10.6,4.5%,-2.2,?,-8.6%,3.8
CCO[C@H]1OC(C(=O)N2CCN(Cc3ccc4c(c3)OCO4)CC2)=C[C@@H](c2ccc(C(F)(F)F)cc2)[C@@H]1CCCO,-22.5,3.8%,-8.0,23.1µM*,18.4µM*,-76.7*
Cc1ccc(Cc2cnc(N3C(=N)SC(c4ccccc4)C3=O)s2)cc1 (configuration not stated),-9.3,11.0%,-4.6,16.4µM*,16.4µM*,0.0
Cc1cc(C)cc(-n2ccnc2SCC(=O)Nc2ccccc2F)c1,nt,9.9%,nt,16.4µM*,23.1µM*,nt
